In PubChem BioAssay:
Results filed as inconclusive are left out. The source made the active and inactive calls.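 How the source made its calls, unless noted: active means response below a set limit, under 55% cells CD8-positive and vesicle-bound, and CD8 cells' 90th-percentile brightness under 279; inactive means the rest.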

Tests used:
[1] = rapamycin-like changes in RPL19A-GFP expression – cell-based, S. cerevisiae, multiplex flow cytometry, primary screen (AID 1862; in the data active means percent of DMSO control GFP below about 86%;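 further: lower values mimic rapamycin by blocking the RPL19A rise seen in DMSO cells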); conditions: S. cerevisiae RPL19A-GFP strain, flow cytometry fluorescence, 3 h; at 10 µM; stronger effect = lower value
[2] = TOR pathway GLN3 branch reporter MEP2-GFP changes – S. cerevisiae, multiplex flow cytometry, primary screen (AID 1867;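 active means GFP response, as percent of the DMSO control, above the screen-wide mean plus 3 SD, about 139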;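 further: median GFP channel fluorescence of barcode-gated MEP2-GFP cells measured by flow cytometry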); conditions: S. cerevisiae MEP2-GFP strain, 3 h, at 10 µM, stronger effect = higher value, 100% means same as DMSO wells
[3] = TOR pathway RTG branch CIT2 reporter changes – S. cerevisiae, GFP fusion, multiplex flow cytometry, primary screen (AID 1870;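 active means percent response above a set limit, the screen-wide mean plus 3 SD, cut at about 130% in these data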;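 further: barcoded CIT2-GFP strain pooled with four other GFP strains with rapamycin as positive control; median GFP fluorescence per well over plate mean of DMSO wells so 100% = DMSO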); conditions: S. cerevisiae CIT2-GFP expression, 3 h, at 10 µM, stronger effect = higher value
[4] = TOR pathway LAP4-GFP level changes – S. cerevisiae, multiplex flow cytometry, primary screen (AID 1873;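 active means GFP signal, as percent of the solvent control, above the screen mean plus 3 SD, about 149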); conditions: S. cerevisiae LAP4-GFP expression, 3 h, at 10 µM, stronger effect = higher value
[5] = yeast AGP1-GFP level changes, GLN3 branch – cell-based, multiplex flow cytometry, S. cerevisiae, primary screen (AID 1887;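 active means GFP signal above the screen-wide mean plus 3 SD, that is over about 124.5% of the solvent control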;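 further: AGP1-GFP fusion strain of S. cerevisiae within a five-strain barcoded multiplex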); conditions: 3 h, at 10 µM, stronger effect = higher value
[6] = reduced mouse 2C T cell binding to pMHC/ICAM-1 vesicles – MLPCN validation set, flow cytometry, LFA-1/ICAM-1 modulator project, pilot screen (AID 2523); conditions: 2C mouse CD8+ T cells, at 7 µM, stronger effect = lower value; double positive events: measured here: CD8+/vesicle+ event percentage;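 on vesicle binding response: mean PE anti-B7-1 fluorescence of CD8+ cells relative to row control; 100% = QL9-loaded vesicles with DMSO vehicle in the same plate row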
[7] = biological target: Integrin beta-1 (Homo sapiens) + Integrin alpha-4 (Homo sapiens) (UniProt P13612+P05556); assay: alpha4beta1 integrin LIBS antibody binding reduction – U937 cells, HUTS-21 mAb, flow cytometry, validation set, VLA-4 allosteric modulator project, pilot screen (AID 2674;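 active means inhibition above 50%, about 3 SD of the validation set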;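 further: antibody binding induced by the VLA-4 ligand LDV present at three times its Kd; 0% = LDV ligand with antibody and no compound and 100% = antibody without LDV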); conditions: HUTS-21 LIBS mAb binding, at 6.7 µM, stronger effect = higher value, binding induced by LDV ligand
Integrin beta-1 (Homo sapiens) + Integrin alpha-4 (Homo sapiens), sequence (P05556 whole entry, looked up): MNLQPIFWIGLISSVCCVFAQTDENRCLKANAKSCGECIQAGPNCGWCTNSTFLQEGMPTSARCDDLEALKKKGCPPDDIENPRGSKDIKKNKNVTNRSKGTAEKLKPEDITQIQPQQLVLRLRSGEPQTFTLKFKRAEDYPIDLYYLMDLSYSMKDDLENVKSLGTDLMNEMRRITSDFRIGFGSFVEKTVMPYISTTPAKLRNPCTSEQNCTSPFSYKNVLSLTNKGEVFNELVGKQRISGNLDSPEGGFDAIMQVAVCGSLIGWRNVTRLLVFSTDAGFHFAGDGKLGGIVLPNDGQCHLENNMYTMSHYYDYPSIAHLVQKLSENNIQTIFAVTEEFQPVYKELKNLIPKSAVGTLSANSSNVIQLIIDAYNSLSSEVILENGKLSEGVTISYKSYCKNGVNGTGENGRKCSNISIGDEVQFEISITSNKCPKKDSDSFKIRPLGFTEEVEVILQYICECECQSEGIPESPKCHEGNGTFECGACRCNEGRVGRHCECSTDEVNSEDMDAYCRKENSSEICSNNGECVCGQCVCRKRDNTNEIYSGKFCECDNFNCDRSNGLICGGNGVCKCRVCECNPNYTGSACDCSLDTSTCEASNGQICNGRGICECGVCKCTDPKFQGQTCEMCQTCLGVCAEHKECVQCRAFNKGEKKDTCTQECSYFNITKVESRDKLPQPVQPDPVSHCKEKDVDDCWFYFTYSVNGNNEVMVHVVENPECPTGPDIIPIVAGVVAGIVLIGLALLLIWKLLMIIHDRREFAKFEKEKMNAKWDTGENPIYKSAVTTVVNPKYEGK
Integrin beta-1 (Homo sapiens) + Integrin alpha-4 (Homo sapiens), sequence (P13612 whole entry, looked up): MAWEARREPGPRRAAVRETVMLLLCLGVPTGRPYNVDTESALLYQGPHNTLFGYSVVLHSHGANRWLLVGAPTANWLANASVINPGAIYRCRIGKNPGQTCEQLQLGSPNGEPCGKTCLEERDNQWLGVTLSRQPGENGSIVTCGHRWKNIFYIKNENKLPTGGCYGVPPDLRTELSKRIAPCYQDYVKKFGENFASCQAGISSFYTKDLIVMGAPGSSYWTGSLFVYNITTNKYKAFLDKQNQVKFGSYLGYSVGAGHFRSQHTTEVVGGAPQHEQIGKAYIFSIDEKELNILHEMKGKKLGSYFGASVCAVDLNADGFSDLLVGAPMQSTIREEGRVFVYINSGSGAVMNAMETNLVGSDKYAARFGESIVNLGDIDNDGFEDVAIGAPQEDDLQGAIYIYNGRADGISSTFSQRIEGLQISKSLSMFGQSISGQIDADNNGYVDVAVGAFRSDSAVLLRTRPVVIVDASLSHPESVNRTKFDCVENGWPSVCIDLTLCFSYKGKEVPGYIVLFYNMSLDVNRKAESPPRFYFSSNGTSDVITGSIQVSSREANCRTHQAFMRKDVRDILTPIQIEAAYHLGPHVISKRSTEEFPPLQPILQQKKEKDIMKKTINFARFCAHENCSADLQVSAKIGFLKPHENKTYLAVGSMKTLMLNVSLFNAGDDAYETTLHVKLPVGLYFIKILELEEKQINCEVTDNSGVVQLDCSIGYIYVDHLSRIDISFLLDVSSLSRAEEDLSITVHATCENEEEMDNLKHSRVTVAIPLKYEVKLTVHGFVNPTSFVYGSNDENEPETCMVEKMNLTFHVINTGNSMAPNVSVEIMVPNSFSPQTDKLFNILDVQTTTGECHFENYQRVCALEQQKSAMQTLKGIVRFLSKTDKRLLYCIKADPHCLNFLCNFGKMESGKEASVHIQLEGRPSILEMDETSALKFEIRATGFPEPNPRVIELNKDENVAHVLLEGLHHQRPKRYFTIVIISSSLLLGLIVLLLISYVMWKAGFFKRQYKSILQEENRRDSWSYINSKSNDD

[8] = calorie-restriction mimetic ROS inhibitors, yeast – validation compound set, pilot screen (AID 2706;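 active means superoxide response below 65% of plate, a cut near 3 SD across the whole screen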;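 further: yeast exposed to compound for one week at 30 degrees C before staining; 100% = mean of all compound wells on the same plate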); conditions: S. cerevisiae aging, superoxide DHE fluorescence; at 10 µM; stronger effect = lower value
[9] = biological target: Beta-adrenergic receptor kinase 1 (Homo sapiens) (UniProt P25098); assay: GRK2 binders displacing RNA aptamer, biochemical, validation, human GRK2, bead flow cytometry (AID 488806;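 active means aptamer binding inhibition above 30%, about 3 SD of noise from non-fluorescent compounds; inactive means inhibition at or below 30%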); conditions: bead-bound GRK2, FAM-aptamer displacement, at 10 µM, stronger effect = higher value
Beta-adrenergic receptor kinase 1 (Homo sapiens), sequence (P25098 whole entry, looked up): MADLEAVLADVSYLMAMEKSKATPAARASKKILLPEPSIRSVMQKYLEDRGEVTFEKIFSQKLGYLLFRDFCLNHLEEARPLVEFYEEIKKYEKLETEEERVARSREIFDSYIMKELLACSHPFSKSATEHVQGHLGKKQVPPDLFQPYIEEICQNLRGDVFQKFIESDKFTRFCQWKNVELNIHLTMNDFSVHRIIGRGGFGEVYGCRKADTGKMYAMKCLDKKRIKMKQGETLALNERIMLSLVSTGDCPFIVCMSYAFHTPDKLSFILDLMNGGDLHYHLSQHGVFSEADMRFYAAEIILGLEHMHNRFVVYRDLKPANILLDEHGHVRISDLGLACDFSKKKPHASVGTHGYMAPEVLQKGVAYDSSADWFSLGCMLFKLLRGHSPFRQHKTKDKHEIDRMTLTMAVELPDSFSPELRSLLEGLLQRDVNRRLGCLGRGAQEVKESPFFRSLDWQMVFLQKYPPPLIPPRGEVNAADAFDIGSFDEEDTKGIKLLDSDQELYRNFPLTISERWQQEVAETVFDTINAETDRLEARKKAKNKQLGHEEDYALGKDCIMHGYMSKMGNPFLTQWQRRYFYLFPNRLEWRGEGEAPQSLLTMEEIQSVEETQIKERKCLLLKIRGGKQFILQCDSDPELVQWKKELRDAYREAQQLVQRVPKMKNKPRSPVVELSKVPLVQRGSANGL

[10] = biological target: Beta-2 adrenergic receptor (Homo sapiens) (UniProt P07550); assay: agonist-induced loss of surface beta2AR – cell-based, FAP fluorogen, flow cytometry, validation set, pilot screen (AID 504459;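 active means percent response above 42, roughly 3 SD of non-fluorescent test compounds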;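 further: agonist-driven loss of surface beta2AR via internalization measured by FAP dye flow cytometry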); conditions: Am2.2-beta2AR cells, at 10 µM, stronger effect = higher value
Beta-2 adrenergic receptor (Homo sapiens), sequence (P07550 whole entry, looked up): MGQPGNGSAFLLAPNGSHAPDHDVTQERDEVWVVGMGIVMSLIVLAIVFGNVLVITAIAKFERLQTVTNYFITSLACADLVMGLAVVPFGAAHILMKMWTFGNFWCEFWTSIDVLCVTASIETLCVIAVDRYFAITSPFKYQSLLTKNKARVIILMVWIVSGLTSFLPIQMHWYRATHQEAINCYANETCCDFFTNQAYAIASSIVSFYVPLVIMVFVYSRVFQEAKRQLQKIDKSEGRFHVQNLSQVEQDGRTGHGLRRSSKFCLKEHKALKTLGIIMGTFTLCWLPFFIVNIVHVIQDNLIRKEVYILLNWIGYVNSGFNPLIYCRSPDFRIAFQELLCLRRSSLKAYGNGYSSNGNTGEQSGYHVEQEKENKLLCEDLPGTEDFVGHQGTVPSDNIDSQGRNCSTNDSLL

[11] = biological target: AP-2 complex subunit beta (Homo sapiens) (UniProt P63010); assay: beta-arrestin/AP2 interaction blockers – biochemical, validation set, GST-AP2 beads, flow cytometry, pilot screen (AID 504541;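 active means inhibition above 54%, about 3 SD of non-fluorescent compounds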;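 further: AP2 carries R879A mutation and is captured from E. coli lysate; bead-bound FITC arrestin peptide fluorescence measuring arrestin peptide binding to AP2; 0% = DMSO wells and 100% = excess unlabeled arrestin peptide control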); conditions: FITC arrestin peptide, at 10 µM, stronger effect = higher value, AP2 beta2 appendage fragment, R879A mutant
AP-2 complex subunit beta (Homo sapiens), sequence (P63010 whole entry, looked up, the tested form may be a part, one chain of several): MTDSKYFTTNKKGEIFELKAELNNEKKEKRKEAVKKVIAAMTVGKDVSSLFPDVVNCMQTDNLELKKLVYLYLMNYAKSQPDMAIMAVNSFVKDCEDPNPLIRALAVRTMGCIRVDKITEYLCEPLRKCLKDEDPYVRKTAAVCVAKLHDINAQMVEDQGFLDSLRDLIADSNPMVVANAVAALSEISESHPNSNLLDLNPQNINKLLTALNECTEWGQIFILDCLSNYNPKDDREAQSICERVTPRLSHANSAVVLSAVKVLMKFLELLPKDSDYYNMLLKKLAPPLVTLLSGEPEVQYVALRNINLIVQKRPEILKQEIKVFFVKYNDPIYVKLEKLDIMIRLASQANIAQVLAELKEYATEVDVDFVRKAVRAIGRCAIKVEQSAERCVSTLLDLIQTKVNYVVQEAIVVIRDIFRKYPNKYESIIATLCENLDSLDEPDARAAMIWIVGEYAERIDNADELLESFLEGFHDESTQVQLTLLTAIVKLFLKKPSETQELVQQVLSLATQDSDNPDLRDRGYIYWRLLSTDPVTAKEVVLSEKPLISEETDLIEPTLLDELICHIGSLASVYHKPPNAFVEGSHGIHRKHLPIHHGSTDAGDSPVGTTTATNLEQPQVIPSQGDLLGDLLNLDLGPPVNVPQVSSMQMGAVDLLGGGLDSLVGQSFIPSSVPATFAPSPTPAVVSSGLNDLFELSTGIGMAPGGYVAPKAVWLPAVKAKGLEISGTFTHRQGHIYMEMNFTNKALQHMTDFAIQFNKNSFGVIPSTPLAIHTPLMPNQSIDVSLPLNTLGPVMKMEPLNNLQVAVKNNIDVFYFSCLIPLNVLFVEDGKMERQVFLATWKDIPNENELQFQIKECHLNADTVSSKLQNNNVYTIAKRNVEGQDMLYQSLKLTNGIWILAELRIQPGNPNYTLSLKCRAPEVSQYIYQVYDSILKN

[12] = cytosolic pH regulators acting via V-ATPase – S. cerevisiae, pHLuorin, HTS validation (AID 504600; in the data active means response above about 15%;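 further: plate controls were DMSO for no effect and reference compound for full effect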); conditions: V-ATPase proton transport, at 10 µM, stronger effect = higher value
[13] = system: anti-desmoglein-3 scFv antibody binding to human DSG3; assay: blockers of pathogenic pemphigus antibody–desmoglein-3 binding – biochemical, validation compound set, bead-based, flow cytometry, pilot screen (AID 588368;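 active means binding below the plate cutoff, the plate median minus 3 SD, with a reading above zero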;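 further: signal is the median channel fluorescence of bead-bound GFP antibody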); conditions: Protein G beads, DSG3-Fc, scFv-GFP binding, at 10 µM, stronger effect = lower value
[14] = Nile Red efflux blockade in pump-expressing yeast – validation compound set, multiplex, phenotypic, pilot screen (AID 588506;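 active means efflux inhibition above 0.42, the validation set average plus 4 SD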;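 further: Nile Red retained in cells so higher fluorescence means more efflux inhibition; 0 = negative control wells and 1 = enniatin B 25 µM full block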); conditions: S. cerevisiae pump-expressing triplex, Nile Red efflux flow cytometry; at 10 µM; stronger effect = higher value; the pumps come from Candida albicans
[15] = biological target: ATP-binding cassette sub-family B member 6 (Homo sapiens) (UniProt Q9NP58); assay: blockers of ABCB6-driven porphyrin uptake – K562-ABCB6 cells, flow cytometry, validation set, pilot screen (AID 588550;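 active means inhibition above the screen-wide mean plus 3 SD, about 51%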;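 further: 0% = DMSO wells and 100% = benzethonium chloride 70 µM positive control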); conditions: K562-ABCB6 porphyrin accumulation, 1 h, at 10 µM, stronger effect = higher value
ATP-binding cassette sub-family B member 6 (Homo sapiens), sequence (Q9NP58 whole entry, looked up): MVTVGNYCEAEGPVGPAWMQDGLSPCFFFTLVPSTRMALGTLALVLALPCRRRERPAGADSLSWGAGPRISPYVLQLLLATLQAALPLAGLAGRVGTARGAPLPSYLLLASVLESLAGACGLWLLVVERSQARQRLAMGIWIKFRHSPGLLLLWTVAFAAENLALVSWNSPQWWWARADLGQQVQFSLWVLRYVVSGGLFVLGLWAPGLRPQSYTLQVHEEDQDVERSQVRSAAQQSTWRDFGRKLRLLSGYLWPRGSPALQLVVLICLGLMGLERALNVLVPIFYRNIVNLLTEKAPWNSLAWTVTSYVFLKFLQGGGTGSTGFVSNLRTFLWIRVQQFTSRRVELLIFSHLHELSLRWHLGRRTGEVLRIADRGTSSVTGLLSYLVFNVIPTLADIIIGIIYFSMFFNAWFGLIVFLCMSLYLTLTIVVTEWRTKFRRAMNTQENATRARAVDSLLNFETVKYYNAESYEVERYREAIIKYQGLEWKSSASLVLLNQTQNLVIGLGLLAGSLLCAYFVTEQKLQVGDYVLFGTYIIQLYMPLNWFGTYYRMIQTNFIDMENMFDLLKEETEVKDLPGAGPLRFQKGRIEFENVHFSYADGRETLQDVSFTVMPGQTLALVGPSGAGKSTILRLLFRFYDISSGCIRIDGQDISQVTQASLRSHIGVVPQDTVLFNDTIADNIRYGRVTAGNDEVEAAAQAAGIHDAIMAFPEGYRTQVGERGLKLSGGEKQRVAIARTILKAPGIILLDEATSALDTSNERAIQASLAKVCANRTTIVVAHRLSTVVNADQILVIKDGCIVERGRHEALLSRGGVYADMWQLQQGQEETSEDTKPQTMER

[16] = AML differentiation inducers, ER-HoxA9 marrow cells – cell-based, GFP/MAC1 double positive, flow cytometry, validation set, primary screen (AID 588685;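 active means differentiation response of at least 50%, scaled between solvent and reference control, from cells with both markers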;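 further: compound exposure lasts four days before antibody staining and flow analysis; 0% = DMSO wells and 100% = 5 µM fulvestrant positive control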); conditions: stronger effect = higher value, normalized: vehicle 0, fulvestrant 100

CCc1nc2ccccc2c(NC(=O)CN2CC(C)CC(C)C2)c1C (stereo unspecified)
percent of DMSO control GFP [1]: 99% (inactive)
GFP response vs DMSO [2]: 105% (inactive)
percent response of DMSO control [3]: 101% (inactive)
GFP response vs DMSO [4]: 90.7% (inactive)
GFP response, % of DMSO [5]: 96.2% (inactive)
double positive events [6]: 63.1%
vesicle binding response [6]: 179% (inactive)
inhibition [7]: -7.72% (inactive)
superoxide response (% of plate) [8]: 105% (inactive)
aptamer binding inhibition [9]: -2% (inactive)
response [10]: 0.46% (inactive)
inhibition [11]: -1.11% (inactive)
response [12]: 9.89% (inactive)
binding (% of control) [13]: 93.8% (inactive)
efflux inhibition (fraction of control) [14]: 0.11 (inactive)
inhibition [15]: 10% (inactive)
differentiation response [16]: 0.24% (inactive)

O=c1nc2sc3ccccc3n2c(=O)n1-c1ccc(Cl)cc1
percent of DMSO control GFP [1]: 105% (inactive)
GFP response vs DMSO [2]: 97.2% (inactive)
percent response of DMSO control [3]: 108% (inactive)
GFP response vs DMSO [4]: 96.6% (inactive)
GFP response, % of DMSO [5]: 99.7% (inactive)
double positive events [6]: 64.1%
vesicle binding response [6]: 232% (inactive)
inhibition [7]: -12.9% (inactive)
superoxide response (% of plate) [8]: 110% (inactive)
aptamer binding inhibition [9]: -3% (inactive)
response [10]: -10.3% (inactive)
inhibition [11]: -5.72% (inactive)
response [12]: 1.03% (inactive)
binding (% of control) [13]: 96.4% (inactive)
efflux inhibition (fraction of control) [14]: -0.14 (inactive)
inhibition [15]: 11% (inactive)
differentiation response [16]: 3.18% (inactive)

CCN1C(=O)C(CC(=O)Nc2ccc(OC)cc2)N(CCc2ccc(F)cc2)C1=S (stereo unspecified)
percent of DMSO control GFP [1]: 96.9% (inactive)
GFP response vs DMSO [2]: 98.5% (inactive)
percent response of DMSO control [3]: 93.9% (inactive)
GFP response vs DMSO [4]: 124% (inactive)
GFP response, % of DMSO [5]: 96.2% (inactive)
double positive events [6]: 60.7%
vesicle binding response [6]: 292% (inactive)
inhibition [7]: -3.16% (inactive)
superoxide response (% of plate) [8]: 102% (inactive)
aptamer binding inhibition [9]: 2% (inactive)
response [10]: 5.66% (inactive)
inhibition [11]: 50.8% (inactive)
response [12]: -3.51% (inactive)
binding (% of control) [13]: 102% (inactive)
efflux inhibition (fraction of control) [14]: 0.19 (inactive)
inhibition [15]: 3% (inactive)
differentiation response [16]: 8.8% (inactive)

CCc1cc(/C(Cc2ccccn2)=N\O)c(O)cc1O
percent of DMSO control GFP [1]: 99.1% (inactive)
GFP response vs DMSO [2]: 102% (inactive)
percent response of DMSO control [3]: 107% (inactive)
GFP response vs DMSO [4]: 83.7% (inactive)
GFP response, % of DMSO [5]: 91.4% (inactive)
double positive events [6]: 52.1%
vesicle binding response [6]: 51.2% (active)
inhibition [7]: -14.1% (inactive)
superoxide response (% of plate) [8]: 104% (inactive)
aptamer binding inhibition [9]: 3% (inactive)
response [10]: 10.8% (inactive)
inhibition [11]: 15.4% (inactive)
response [12]: 2.25% (inactive)
binding (% of control) [13]: 101% (inactive)
efflux inhibition (fraction of control) [14]: -0.17 (inactive)
inhibition [15]: 1% (inactive)
differentiation response [16]: -5.6% (inactive)

CC(=O)OCC(=O)[C@@]1(O)CC[C@H]2[C@@H]3CCC4=CC(=O)C=C[C@]4(C)[C@H]3[C@@H](O)C[C@@]21C
percent of DMSO control GFP [1]: 90.2% (inactive)
GFP response vs DMSO [2]: 132% (inactive)
percent response of DMSO control [3]: 99.2% (inactive)
GFP response vs DMSO [4]: 101% (inactive)
GFP response, % of DMSO [5]: 103% (inactive)
double positive events [6]: 66.4%
vesicle binding response [6]: 161% (inactive)
inhibition [7]: 9.37% (inactive)
superoxide response (% of plate) [8]: 97% (inactive)
aptamer binding inhibition [9]: 1% (inactive)
response [10]: 4% (inactive)
inhibition [11]: 8.75% (inactive)
response [12]: -0.94% (inactive)
binding (% of control) [13]: 98.1% (inactive)
efflux inhibition (fraction of control) [14]: -0.09 (inactive)
inhibition [15]: 9% (inactive)
differentiation response [16]: 5.73% (inactive)

CC(=O)N1c2ccccc2C(C)=CC1(C)C
percent of DMSO control GFP [1]: 101% (inactive)
GFP response vs DMSO [2]: 107% (inactive)
percent response of DMSO control [3]: 98.3% (inactive)
GFP response vs DMSO [4]: 104% (inactive)
GFP response, % of DMSO [5]: 125% (inactive)
double positive events [6]: 64.4%
vesicle binding response [6]: 199% (inactive)
inhibition [7]: -17.3% (inactive)
superoxide response (% of plate) [8]: 112% (inactive)
aptamer binding inhibition [9]: 2% (inactive)
response [10]: -23.5% (inactive)
inhibition [11]: -16.5% (inactive)
response [12]: -0.45% (inactive)
binding (% of control) [13]: 109% (inactive)
efflux inhibition (fraction of control) [14]: -0.04 (inactive)
inhibition [15]: 2% (inactive)
differentiation response [16]: -1.05% (inactive)

Cc1ccc(CN2CCN(Cc3cn[nH]c3C3CCCCC3)CC2CCO)cc1 (stereo unspecified)
percent of DMSO control GFP [1]: 102% (inactive)
GFP response vs DMSO [2]: 103% (inactive)
percent response of DMSO control [3]: 97.7% (inactive)
GFP response vs DMSO [4]: 106% (inactive)
GFP response, % of DMSO [5]: 122% (inactive)
double positive events [6]: 58.2%
vesicle binding response [6]: 264% (inactive)
inhibition [7]: 21% (inactive)
superoxide response (% of plate) [8]: 87.9% (inactive)
aptamer binding inhibition [9]: 0% (inactive)
response [10]: -22.7% (inactive)
inhibition [11]: 7.73% (inactive)
response [12]: -2.29% (inactive)
binding (% of control) [13]: 103% (inactive)
efflux inhibition (fraction of control) [14]: 0.08 (inactive)
inhibition [15]: 8% (inactive)
differentiation response [16]: -5.97% (inactive)

CC(C)(CO)CNC(=O)CC1C(=O)NCCN1CC(c1ccccc1)c1ccccc1 (stereo unspecified)
percent of DMSO control GFP [1]: 97.8% (inactive)
GFP response vs DMSO [2]: 106% (inactive)
percent response of DMSO control [3]: 86.3% (inactive)
GFP response vs DMSO [4]: 114% (inactive)
GFP response, % of DMSO [5]: 96% (inactive)
double positive events [6]: 65.3%
vesicle binding response [6]: 7860% (inactive)
inhibition [7]: 3.67% (inactive)
superoxide response (% of plate) [8]: 115% (inactive)
aptamer binding inhibition [9]: -1% (inactive)
response [10]: -3.26% (inactive)
inhibition [11]: -0.19% (inactive)
response [12]: 0.18% (inactive)
binding (% of control) [13]: 99.5% (inactive)
efflux inhibition (fraction of control) [14]: 0.05 (inactive)
inhibition [15]: 7% (inactive)
differentiation response [16]: -8.8% (inactive)
